Results filed as inconclusive are left out. Where a call stands in place of a potency, no number is given. The source made the active and inactive calls. Calls follow the shape of the full dose curve.
target: D(2) dopamine receptor (Homo sapiens) (UniProt P14416); experiment: Dopamine D2 receptor (DRD2) small molecule agonists, cell-based qHTS assay (AID 1963594); conditions: HEK293-DRD2 cAMP HTRF, agonist mode, 30 min; series mostly up to 92.4 µM; also: nearly all actives have a fitted effect of over 35% in size
From the text: National Center for Advancing Translational Sciences [NCATS]
Division of Preclinical Innovation [DPI]
U.S. Environmental Protection Agency [EPA]
National Institutes of Environmental Health Sciences [NIEHS]
National Toxicology Program [NTP]
U.S. Food and Drug Administration [FDA]
DRD2 is the D2 subtype of the dopamine receptor, which is coupled to Gi subtype of G protein-coupled receptor. This G protein-coupled receptor inhibits adenylyl cyclase activity. The DRD2-HEK293 cell line stably expressing D2 dopamine receptor can be used for screening agonists and antagonists of interactions between D2 and its ligands. The Hek293-DRD2 cAMP assay is based on HTRF technology. It measures changes of cAMP accumulation in response to Gi coupled GPCR activation or inhibition.
Tox21 Assay Protocol Summary:
DRD2-Hek293 cells were dispensed at 600 cells/3uL/well in 1536-well white plates using a Multidrop Dispenser. After the assay plates were incubated at a 37 C/5% CO2 incubator for 24 h, 1 uL of Ro20-1724 at final concentration of 0.1 mM was transferred to the assay plate by a Flying Reagent Dispenser. Following Ro20-1724 addition, 23 nL of compound dissolved in DMSO, positive controls or DMSO only was added to the assay plates via Wako pintool station. The assay plates were incubated at room temperature for 10 min. Next, 1 uL of NKH477 at 200nM was added into the plates. After the assay plates were incubated at room temperature for an additional 30 min, 2.5 ul/well of cAMP-d2 and 2.5 ul/well of anti-cAMP-cryptate were added respectively into the assay plates using a Flying Reagent Dispenser. The plates were incubated at room temperature for 1 h. The fluorescence intensity in the plates was measured at 340 nm excitation and 665 & 620 nm emission by an Envision plate reader.

Sequence of D(2) dopamine receptor (Homo sapiens) (P14416 whole entry, looked up): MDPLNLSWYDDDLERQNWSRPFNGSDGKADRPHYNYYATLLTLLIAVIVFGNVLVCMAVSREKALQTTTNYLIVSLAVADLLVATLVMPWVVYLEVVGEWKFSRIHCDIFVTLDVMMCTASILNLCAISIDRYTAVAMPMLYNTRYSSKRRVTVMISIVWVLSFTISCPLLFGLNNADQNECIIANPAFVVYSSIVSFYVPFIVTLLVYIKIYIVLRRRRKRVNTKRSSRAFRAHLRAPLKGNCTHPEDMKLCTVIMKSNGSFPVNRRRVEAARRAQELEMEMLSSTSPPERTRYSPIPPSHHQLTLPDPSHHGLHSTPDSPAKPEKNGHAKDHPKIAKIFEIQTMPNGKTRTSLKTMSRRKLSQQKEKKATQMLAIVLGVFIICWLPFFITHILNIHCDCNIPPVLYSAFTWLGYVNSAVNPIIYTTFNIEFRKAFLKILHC

SMILES	Potency
O=C(CO)[C@@H](O)[C@H](O)[C@H](O)CO	inactive
CCC(C(=O)O)c1ccc(N2Cc3ccccc3C2=O)cc1 (stereo not given)	inactive
CC(CC(=O)O)CC(C)(C)C (stereo not given)	inactive
CCCCCCc1ccc(N)cc1	inactive
COc1cccc([C@H](O)C2CCN(CCc3ccc(F)cc3)CC2)c1OC	inactive
Cc1cc(C(C)(C)C)c(O)c(C)c1Cn1c(=O)n(Cc2c(C)cc(C(C)(C)C)c(O)c2C)c(=O)n(Cc2c(C)cc(C(C)(C)C)c(O)c2C)c1=O	inactive
O=C=Nc1cccc(C(F)(F)F)c1	inactive
CCCC(=O)OCOC(=O)C1=C(C)NC(C)=C(C(=O)OC)C1c1cccc(Cl)c1Cl (stereo not given)	inactive
CC1(C)S[C@@H]2[C@H](NC(=O)C(C(=O)O)c3ccccc3)C(=O)N2[C@H]1C(=O)O (stereo not given in full)	inactive
CCCCCOC(=O)CCC	inactive
OCC(CO)(CO)COCC(CO)(CO)CO	inactive
O=C1C(CCS(=O)c2ccccc2)C(=O)N(c2ccccc2)N1c1ccccc1 (stereo not given)	inactive
CCCCCCOC(=O)CCCCC	inactive
CCOC(=O)CCC(=O)OCC	inactive
C[C@H](N)C(=O)N[C@@H](C)C(=O)NC1[C@H]2CN(c3nc4c(cc3F)c(=O)c(C(=O)O)cn4-c3ccc(F)cc3F)C[C@@H]12 (stereo not given in full)	inactive
C=COCC1CCC(COC=C)CC1 (stereo not given)	inactive
O=c1cc[nH]cc1	inactive
CCCCN(C)C	inactive
Cc1cc(C)c(O)c(C(C)(C)C)c1	inactive
O=C(O)c1ccc(Cl)cc1Cl	inactive

SMILES	Potency
CCCCCCCCCCCCCCCCC(=O)O	inactive
Cc1ccc2c(c1[N+](=O)[O-])C(=O)c1ccccc1C2=O	inactive
CN1CCC[C@@H]1Cc1c[nH]c2ccc(CCS(=O)(=O)c3ccccc3)cc12	inactive
CCOC(=O)Cc1cccc2ccccc12	inactive
O=C(NCC1CN(c2ccc(N3CCOCC3=O)cc2)C(=O)O1)c1ccc(Cl)s1 (stereo not given)	inactive
CC1(c2ccccc2)OC(C(=O)O)=CC1=O (stereo not given)	inactive
ONc1ccccc1	inactive
CN(C)Cc1ccccc1	inactive
CC1=CC(O)CC(C)(C)C1 (stereo not given)	inactive
O=C1CCC(C2CCCCC2)CC1	inactive
CC(C)(C)C(=O)CC(=O)C(C)(C)C	inactive
CCCCCCCCCCCBr	inactive
Clc1nnc(Cl)c2ccccc12	inactive
O=C(O)c1cc(-c2ccc(F)cc2F)ccc1O	inactive
COc1ccc(C2C(=O)c3ccccc3C2=O)cc1	inactive
CN1[C@@H]2CC[C@H]1CC(OC(=O)c1c[nH]c3ccccc13)C2 (stereo not given in full)	inactive
On1nnc2ccccc21	inactive
C=C(C)CCCC(C)CCO (stereo not given)	inactive
Cc1ccc(N)nc1	inactive
CCCCCC[C@@H](O)C/C=C\CCCCCCCC(=O)OCC(O)CO (stereo not given in full)	inactive

Reference: PubChem BioAssay (Tox21)
